Source: the supplement of paper PMC8975748
Structures can show the parent of a compound that is named as a salt. ± gives the standard deviation of the averaged measurements.

Experiments:
[1] = test system: Saccharomyces cerevisiae BY4741 SeMeCo community; assay: mean cell size (pixel area) (pixels); higher = larger cells; conditions: 10 µM; 24 h; SM minimal medium
Procedure, shortened: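 Drug was acoustically predosed into 384-well plates to a final 10 µM in SM medium, and each well received 70 µl of Saccharomyces cerevisiae BY4741 diluted to OD600 = 0.3 from an overnight preculture at OD600 = 1.0. This four-plasmid fluorescent community carries one fluorescent marker per plasmid, and each plasmid complements one auxotrophy. After 24 h, the cells were fixed with paraformaldehyde and imaged by automated confocal microscopy, and Harmony analysis yielded mean cell pixel area per well. Each value is averaged over 3 replicates. Same SeMeCo high-content imaging drug screen: Selleck FDA-approved drugs at 10 µM, 24 h in SM medium, 384-well plates, 3 replicates.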

[2] = test system: Saccharomyces cerevisiae BY4741 SeMeCo community; assay: z-score of prototroph abundance vs DMSO median; higher = larger share of this subpopulation than in DMSO controls; conditions: 10 µM; 24 h; SM minimal medium; subpopulation (auxotrophy): Prototroph
Procedure, shortened: (§1)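 A Saccharomyces cerevisiae BY4741 community carried four plasmids, each restoring one auxotrophy and encoding a distinct fluorescent protein. It was pre-grown overnight to OD600 1.0, diluted to 0.3, and 70 µl was added to 384-well plates acoustically predosed with library drugs (10 µM final), then grown 24 h in minimal SM medium. Cells were paraformaldehyde-fixed and imaged by automated confocal microscopy, with single-auxotroph fluorescent strains setting thresholds and autofluorescence correction. Each subpopulation's abundance was scored as a z-score against the vehicle-well median.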

[3] = test system: Saccharomyces cerevisiae BY4741 SeMeCo community; assay: z-score of subpopulation abundance vs DMSO median, subpopulation auxotrophic for U; higher = larger share of this subpopulation than in DMSO controls; conditions: 10 µM; 24 h; SM minimal medium; subpopulation (auxotrophy): U
Procedure, shortened: as §1

[4] = test system: Saccharomyces cerevisiae BY4741 SeMeCo community; assay: z-score of subpopulation abundance vs DMSO median, subpopulation auxotrophic for H; higher = larger share of this subpopulation than in DMSO controls; conditions: 10 µM; 24 h; SM minimal medium; subpopulation (auxotrophy): H
Procedure, shortened: as §1

[5] = test system: Saccharomyces cerevisiae BY4741 SeMeCo community; assay: z-score of subpopulation abundance vs DMSO median, subpopulation auxotrophic for LM; higher = larger share of this subpopulation than in DMSO controls; conditions: 10 µM; 24 h; SM minimal medium; subpopulation (auxotrophy): LM
Procedure, shortened: as §1

[6] = test system: Saccharomyces cerevisiae BY4741 SeMeCo community; assay: z-score of subpopulation abundance vs DMSO median, subpopulation auxotrophic for HM; higher = larger share of this subpopulation than in DMSO controls; conditions: 10 µM; 24 h; SM minimal medium; subpopulation (auxotrophy): HM
Procedure, shortened: as §1

[7] = test system: Saccharomyces cerevisiae BY4741 SeMeCo community; assay: z-score of subpopulation abundance vs DMSO median, subpopulation auxotrophic for HU; higher = larger share of this subpopulation than in DMSO controls; conditions: 10 µM; 24 h; SM minimal medium; subpopulation (auxotrophy): HU
Procedure, shortened: as §1

[8] = test system: Saccharomyces cerevisiae BY4741 SeMeCo community; assay: z-score of subpopulation abundance vs DMSO median, subpopulation auxotrophic for UM; higher = larger share of this subpopulation than in DMSO controls; conditions: 10 µM; 24 h; SM minimal medium; subpopulation (auxotrophy): UM
Procedure, shortened: as §1

[9] = test system: Saccharomyces cerevisiae BY4741 SeMeCo community; assay: z-score of subpopulation abundance vs DMSO median, subpopulation auxotrophic for HL; higher = larger share of this subpopulation than in DMSO controls; conditions: 10 µM; 24 h; SM minimal medium; subpopulation (auxotrophy): HL
Procedure, shortened: as §1

[10] = test system: Saccharomyces cerevisiae BY4741 SeMeCo community; assay: z-score of subpopulation abundance vs DMSO median, subpopulation auxotrophic for HLU; higher = larger share of this subpopulation than in DMSO controls; conditions: 10 µM; 24 h; SM minimal medium; subpopulation (auxotrophy): HLU
Procedure, shortened: as §1

[11] = test system: Saccharomyces cerevisiae BY4741 SeMeCo community; assay: z-score of subpopulation abundance vs DMSO median, subpopulation auxotrophic for HLM; higher = larger share of this subpopulation than in DMSO controls; conditions: 10 µM; 24 h; SM minimal medium; subpopulation (auxotrophy): HLM
Procedure, shortened: as §1

[12] = test system: Saccharomyces cerevisiae BY4741 SeMeCo community; assay: z-score of subpopulation abundance vs DMSO median, subpopulation auxotrophic for HUM; higher = larger share of this subpopulation than in DMSO controls; conditions: 10 µM; 24 h; SM minimal medium; subpopulation (auxotrophy): HUM
Procedure, shortened: as §1

[13] = test system: Saccharomyces cerevisiae BY4741 SeMeCo community; assay: z-score of subpopulation abundance vs DMSO median, subpopulation auxotrophic for LUM; higher = larger share of this subpopulation than in DMSO controls; conditions: 10 µM; 24 h; SM minimal medium; subpopulation (auxotrophy): LUM
Procedure, shortened: as §1

[14] = test system: Saccharomyces cerevisiae BY4741 SeMeCo community; assay: z-score of subpopulation abundance vs DMSO median, subpopulation auxotrophic for HLUM; higher = larger share of this subpopulation than in DMSO controls; conditions: 10 µM; 24 h; SM minimal medium; subpopulation (auxotrophy): HLUM
Procedure, shortened: as §1

[15] = test system: Saccharomyces cerevisiae BY4741 SeMeCo community; assay: z-score of subpopulation abundance vs DMSO median, subpopulation auxotrophic for M; higher = larger share of this subpopulation than in DMSO controls; conditions: 10 µM; 24 h; SM minimal medium; subpopulation (auxotrophy): M
Procedure, shortened: as §1

[16] = test system: Saccharomyces cerevisiae BY4741 SeMeCo community; assay: z-score of subpopulation abundance vs DMSO median, subpopulation auxotrophic for L; higher = larger share of this subpopulation than in DMSO controls; conditions: 10 µM; 24 h; SM minimal medium; subpopulation (auxotrophy): L
Procedure, shortened: as §1

[17] = test system: Saccharomyces cerevisiae BY4741 SeMeCo community; assay: z-score of subpopulation abundance vs DMSO median, subpopulation auxotrophic for LU; higher = larger share of this subpopulation than in DMSO controls; conditions: 10 µM; 24 h; SM minimal medium; subpopulation (auxotrophy): LU
Procedure, shortened: as §1

SMILES	mean cell size [1]	z-score of prototroph abundance [2]	z-score of subpopulation abundance [3]	z-score of subpopulation abundance [4]	z-score of subpopulation abundance [5]	z-score of subpopulation abundance [6]	z-score of subpopulation abundance [7]	z-score of subpopulation abundance [8]	z-score of subpopulation abundance [9]	z-score of subpopulation abundance [10]	z-score of subpopulation abundance [11]	z-score of subpopulation abundance [12]	z-score of subpopulation abundance [13]	z-score of subpopulation abundance [14]	z-score of subpopulation abundance [15]	z-score of subpopulation abundance [16]	z-score of subpopulation abundance [17]
Cc1ncc([N+](=O)[O-])n1CC(C)O (centres undefined) [Secnidazole]	12.4 ± 0.14	-0.48	1.82	-0.22	-0.67	-0.21	0.82	0.75	-0.51	0.35	-0.55	0.55	-0.06	-0.46			
CCN(CC)CCNC(=O)c1cc(Cl)c(N)cc1OC [Metoclopramide]	12 ± 0.25		1.49		0.08	0.05	1.02	1.28			0.54	0.35	1.17	1.06	0.35	-0.22	0.6
CC(C)N1CCN(c2ccc(OCC3COC(Cn4cncn4)(c4ccc(Cl)cc4Cl)O3)cc2)CC1 (centres undefined) [Terconazole]	12.1 ± 0.043	1.34		-0.38	-0.49	-1.2	-0.58	-0.8			-0.59	-0.65		-0.55	-1.43	0.04	-0.65
NC(=O)c1cnccn1 [Pyrazinamide]	12.6 ± 0.23	-0.04			-0.13	-0.55	-0.29		-0.42	-0.7	-0.57	0.08	-0.08	-0.48		-1.21	
Cc1ccc2c(Cl)cc(Cl)c(O)c2n1 [Chlorquinaldol]	14.5 ± 0.18	-18.8	-6.35	9.18	9.8	33.5	7.3	-1.95	19.8		107	15.8	16.2	114	7.61	0.46	-2.2
CN1[C@@H]2CC[C@H]1C[C@@H](OC(=O)c1c[nH]c3ccccc13)C2 [Tropisetron HCl]	12.57 ± 0.083	-1	-0.06	-0.68	1.09	0.26	-0.68	0.28	-0.91		-0.38	0.19	0.15		1.04	0.79	1
Cc1c(OCC(F)(F)F)ccnc1C[S+]([O-])c1nc2ccccc2[nH]1 (centres undefined) [Lansoprazole]	12.5 ± 0.14	-0.04		1.84	1.16	-0.45	0.54	-1.1			0.03	-0.3	1.02	1.37	-0.85	1.12	-0.54
C[C@]12CC[C@@H]3c4ccc(O)cc4CC[C@H]3[C@@H]1CC[C@@H]2OC(=O)CCC1CCCC1 [Estradiol Cypionate]	12.4 ± 0.13	-0.3	0.71		-0.12	-0.34	0.6	0.45	-0.29		0.33	1.22	0.29	0.52	-0.43	-0.23	0.17
CN(C)CCn1nnnc1SCC1=C(C(=O)O)N2C(=O)[C@@H](NC(=O)Cc3csc(N)n3)[C@H]2SC1 [Cefotiam hydrochloride]	12.24 ± 0.031	-1.4	-0.08	1.72	1.06	1.4	0.76	1.04			0.75	0.5	1.11	0.99	1.1	1.99	1.53
Cc1onc(-c2ccccc2Cl)c1C(=O)N[C@@H]1C(=O)N2[C@@H]1SC(C)(C)[C@@H]2C(=O)O [Cloxacillin Sodium]	12.44 ± 0.058		0.9	-0.29	0.63	-0.01	0.86	1.46	-0.33	0.44	0.97	2.07	1.65	1.38		0.15	
CC1(C)S[C@@H]2[C@H](NC(=O)[C@H](NC(=O)N3CCN(S(C)(=O)=O)C3=O)c3ccccc3)C(=O)N2[C@H]1C(=O)O [Mezlocillin Sodium]	12.5 ± 0.21		0	0.1	-0.38	-0.71	0.3	-0.36	-0.55		-0.19	-0.29	-0.16	-0.69	-0.07	0.24	0.6
CCN1CCN(C(=O)N[C@@H](C(=O)N[C@@H]2C(=O)N3C(C(=O)O)=C(CSc4nnnn4C)CS[C@H]23)c2ccc(O)cc2)C(=O)C1=O [Cefoperazone]	12.5 ± 0.21	0.07	-0.72	0.43	1.36	0.3	-0.48	0.26		-0.34	0.34		0.47	0.24		0.4	
Cc1c(S(=O)(=O)O)oc2c1C(=O)C(=O)c1c-2ccc2c1CCCC2(C)C [Tanshinone IIA sulfonate (sodium)]	11.85 ± 0.095	-0.48			-0.11	-0.31	-2.62	1.77	4.28		3.71	0.71	1.3	1.74	1.72	0.5	-0.91
Fc1ccc([C@@H]2CCNC[C@H]2COc2ccc3c(c2)OCO3)cc1 [Paroxetine HCl]	12.47 ± 0.086	0.34	0.75	0.09	-0.61	-0.49	-1.01		0.14		0.16	-0.39		0.06	-0.31	-0.43	-0.16
Cc1cccc(C)c1NC(=O)C1CCCCN1C (centres undefined) [Mepivacaine]	12.2 ± 0.28	-0.01	0.11	-1.62			-0.53		-0.24	0.12	-0.7	-0.62	0.08	-0.41		-0.3	
